PubChem BioAssay (EPA / NIEHS)
Results filed as inconclusive are left out. Activity calls are given as the source filed them. The calls were made as follows, unless noted: active = hit-call score of the fitted dose curve at least 0.9, where 1 is the maximum; inconclusive = response in the unintended direction; inactive = score below 0.9.

Columns and labels:
[1] = read-out: Tumor necrosis factor receptor 1 (TNFRSF1A), TNFRSF1A (gene 7132); assay: LTEA_HepaRG_TNFRSF1A: Life Technologies and Expression Analysis (LTEA) Assay for Tumor necrosis factor receptor 1 (TNFRSF1A) using HepaRG (AID 2283535; active = hit-call score of the fitted dose curve at least 0.9, where 1 is the maximum; inactive = score below 0.9); settings: mRNA level, 48 h; actives raise or lower the signal
How it was run: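 mRNA measured by qRT-PCR (TaqMan, Fluidigm arrays) against ACTB/GAPDH/POLR2A housekeepers after 48 h chemical exposure of HepaRG cells. Top concentration 100 uM, half-log 8-point series, duplicates; vehicle 0.5% DMSO, both fit directions.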

[2] = read-out: Thyroid Hormone Responsive (THRSP), THRSP (gene 7069); assay: LTEA_HepaRG_THRSP: Life Technologies and Expression Analysis (LTEA) Assay for Thyroid Hormone Responsive (THRSP) using HepaRG (AID 2283536; active = hit-call score of the fitted dose curve at least 0.9, where 1 is the maximum; inactive = score below 0.9); settings: mRNA level, 48 h; actives raise or lower the signal
How it was run: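 Cell model: human HepaRG, approx. 100,000 cells/well, 0.5% DMSO vehicle. Exposure lasts 48 h; phenobarbital 1 mM serves as induction positive control. Gene expression is measured by qRT-PCR against three endogenous control genes.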

[3] = read-out: Cellular tumor antigen p53 (Homo sapiens) (UniProt P04637); assay: LTEA_HepaRG_TP53: Life Technologies and Expression Analysis (LTEA) Assay for Tumor Protein P53 (TP53) using HepaRG (AID 2283537; active = hit-call score of the fitted dose curve at least 0.9, where 1 is the maximum; inactive = score below 0.9); settings: mRNA level, 48 h; actives raise or lower the signal
How it was run: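 Differentiated HepaRG cells in serum-free induction medium exposed 48 h in duplicate to 8 half-log concentrations, top 100 uM, 0.5% DMSO. TP53 mRNA by TaqMan qRT-PCR (Fluidigm), normalized to ACTB, GAPDH, POLR2A; fitted bidirectionally versus DMSO.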

[4] = read-out: UDP glucuronosyltransferase (UGT1A1), UGT1A1 (gene 54658); assay: LTEA_HepaRG_UGT1A1: Life Technologies and Expression Analysis (LTEA) Assay for UDP glucuronosyltransferase (UGT1A1) using HepaRG (AID 2283538; active = hit-call score of the fitted dose curve at least 0.9, where 1 is the maximum; inactive = score below 0.9); settings: mRNA level, 48 h; actives raise or lower the signal
How it was run: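 mRNA induction or loss of UGT1A1, by TaqMan qRT-PCR, in duplicate HepaRG wells after 48 h exposure to half-log dilutions topping at 100 uM; DMSO (0.5%) served as baseline.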

[5] = read-out: UDP glucuronosyltransferase (UGT1A6), UGT1A6 (gene 54578); assay: LTEA_HepaRG_UGT1A6: Life Technologies and Expression Analysis (LTEA) Assay for UDP glucuronosyltransferase (UGT1A6) using HepaRG (AID 2283539; active = hit-call score of the fitted dose curve at least 0.9, where 1 is the maximum; inactive = score below 0.9); settings: mRNA level, 48 h; actives raise or lower the signal
How it was run: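 Expression was quantified by TaqMan qRT-PCR on Fluidigm arrays with ACTB/GAPDH/POLR2A normalization and bidirectional fitting against 0.5% DMSO. HepaRG cells (~100,000/well) were treated in duplicate for 48 h at eight half-log concentrations up to 100 uM in serum-free induction medium.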

[6] = read-out: X-box binding protein 1 (XBP1), XBP1 (gene 7494); assay: LTEA_HepaRG_XBP1: Life Technologies and Expression Analysis (LTEA) Assay for X-box binding protein 1 (XBP1) using HepaRG (AID 2283540; active = hit-call score of the fitted dose curve at least 0.9, where 1 is the maximum; inactive = score below 0.9); settings: mRNA level, 48 h; actives raise or lower the signal
How it was run: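 XBP1 transcript by qRT-PCR (housekeeping-normalized: ACTB, GAPDH, POLR2A) after 48 h chemical treatment of HepaRG cells, 8-point half-log series topping at 100 uM, vehicle 0.5% DMSO. Gain and loss of signal fitted relative to DMSO.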

[7] = LTEA_HepaRG_LDH_cytotoxicity: Cytotoxicity Assessment in the Life Technologies and Expression Analysis (LTEA) Assay (AID 2283563)
How it was run: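 LDH release into culture medium read after 48 h chemical treatment of HepaRG cells. Duplicate wells, eight-point half-log series topping at 100 uM, 0.5% DMSO vehicle and baseline.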

[8] = Tanguay_ZF_120hpf_MORT_legacy: (Legacy) Oregon State University Tanguay Lab 120 Hour Post-fertilization zebrafish Assay for Mortality (AID 2283633)
How it was run: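 Static waterborne exposure from 6 to 120 hpf at 28C of single dechorionated wild-type (5D) embryos per well, 0.64% DMSO final. Death recorded present/absent by brightfield at 24 and 120 hpf.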

[9] = Tanguay_ZF_120hpf_YSE_legacy: (Legacy) Oregon State University Tanguay Lab 120 Hour Post-fertilization zebrafish Assay for Yolk Sac Edema (AID 2283634)
How it was run: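 Presence or absence of yolk sac edema was recorded at 120 hpf in surviving larvae. These were wild-type Tropical 5D embryos, chorion removed at 4 hpf, held in static exposure at 28C from 6 hpf with 0.64% DMSO vehicle.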

[10] = Tanguay_ZF_120hpf_AXIS_legacy: (Legacy) Oregon State University Tanguay Lab 120 Hour Post-fertilization zebrafish Assay for Body Axis Malformation (AID 2283635)
How it was run: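 Binary scoring of axis defects at 120 hpf under brightfield, fitted positive versus DMSO. Tropical 5D embryos, chorion removed by pronase at 4 hpf, were singly exposed in sealed, dark plates at 28C from 6 hpf; DMSO 0.64% final.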

[11] = Tanguay_ZF_120hpf_EYE_legacy: (Legacy) Oregon State University Tanguay Lab 120 Hour Post-fertilization zebrafish Assay for Eye Malformation (AID 2283636);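 also: binary presence or absence of eye malformation scored by brightfield in 120 hpf larvae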
How it was run: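 Static waterborne exposure of dechorionated zebrafish embryos (strain Tropical 5D), 6 to 120 hpf, sealed plates at 28C, 0.64% DMSO vehicle. Eye malformation is scored as a binary endpoint, with gain of signal analysed relative to DMSO.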

[12] = Tanguay_ZF_120hpf_SNOU_legacy: (Legacy) Oregon State University Tanguay Lab 120 Hour Post-fertilization zebrafish Assay for Snout Malformation (AID 2283637)
How it was run: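 Dechorionated zebrafish, individually housed from 6 hpf in covered, sealed wells at 28C with 0.64% DMSO vehicle, were examined at 120 hpf for snout malformation. Responses were binary and analysed positive-direction relative to DMSO.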

[13] = Tanguay_ZF_120hpf_JAW_legacy: (Legacy) Oregon State University Tanguay Lab 120 Hour Post-fertilization zebrafish Assay for Jaw Malformation (AID 2283638)
How it was run: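 Binary jaw-malformation call at 120 hpf by brightfield microscopy. Embryos (Tropical 5D strain, chorion removed at 4 hpf) were dosed statically at 6 hpf, one per well, at 28C with 0.64% DMSO. Embryos that died were not scored.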

[14] = Tanguay_ZF_120hpf_OTIC_legacy: (Legacy) Oregon State University Tanguay Lab 120 Hour Post-fertilization zebrafish Assay for Otic Vesicle Malformation (AID 2283639)
How it was run: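 Wild-type zebrafish larvae, whole-embryo exposure from early stage to 120 hpf at 28C. Binary brightfield scoring of otic vesicle morphology, fitted in the positive direction against the DMSO baseline.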

[15] = Tanguay_ZF_120hpf_PE_legacy: (Legacy) Oregon State University Tanguay Lab 120 Hour Post-fertilization zebrafish Assay for Pericardial Edema (AID 2283640)
How it was run: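 Scoring was binary, by brightfield microscopy at 120 hpf, and skipped where mortality occurred. Wild-type embryos were kept under sealed, foil-covered static exposure at 28C in 0.64% (vol/vol) DMSO.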

[16] = Tanguay_ZF_120hpf_BRAI_legacy: (Legacy) Oregon State University Tanguay Lab 120 Hour Post-fertilization zebrafish Assay for Brain Malformation (AID 2283641)
How it was run: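 Binary brightfield scoring of brain malformation at 120 hpf in Tropical 5D larvae held under static exposure at 28C (0.64% v/v DMSO), non-mortality endpoints skipped if dead. Positive control: 5uM trimethyltin chloride; fit versus DMSO.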

[17] = Tanguay_ZF_120hpf_SOMI_legacy: (Legacy) Oregon State University Tanguay Lab 120 Hour Post-fertilization zebrafish Assay for Somite Malformation (AID 2283647)
How it was run: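 Binary somite-defect scoring at 120 hpf, omitted for embryos that died, in wild-type (Tropical 5D) zebrafish with chorion removed by pronase at 4 hpf; static exposure began 6 hpf, single embryos per well, 28C, 0.64% DMSO; fitted positive versus DMSO.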

[18] = Tanguay_ZF_120hpf_PFIN_legacy: (Legacy) Oregon State University Tanguay Lab 120 Hour Post-fertilization zebrafish Assay for Pectoral Fin Malformation (AID 2283648);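 also: each larva judged yes or no for fin defect by brightfield with dead larvae skipped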
How it was run: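 Scoring of pectoral fin malformation was binary, made at 120 hpf on larvae exposed statically from 6 hpf after enzymatic chorion removal. Activity was fitted upward relative to DMSO controls at 0.64% (vol/vol).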

[19] = Tanguay_ZF_120hpf_CFIN_legacy: (Legacy) Oregon State University Tanguay Lab 120 Hour Post-fertilization zebrafish Assay for Caudal Fin Malformation (AID 2283649)
How it was run: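 Binary brightfield scoring of caudal fin defects at 120 hpf after static, light-shielded exposure at 28C from 6 hpf. Tropical 5D embryos, chorion removed with pronase at 4 hpf, final DMSO 0.64%.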

[20] = Tanguay_ZF_120hpf_SWIM_legacy: (Legacy) Oregon State University Tanguay Lab 120 Hour Post-fertilization zebrafish Assay for Swim Bladder Malformation (AID 2283654);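 also: swim bladder malformation in each larva scored yes or no under brightfield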
How it was run: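 Static waterborne exposure of single dechorionated Tropical 5D zebrafish embryos, 6–120 hpf, 28C, 0.64% DMSO final. Read-out: swim bladder malformation, present/absent, relative to DMSO negative control; trimethyltin chloride 5uM served as positive control.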

Measured: outcome

Sequence of Cellular tumor antigen p53 (Homo sapiens) (P04637 whole entry, looked up): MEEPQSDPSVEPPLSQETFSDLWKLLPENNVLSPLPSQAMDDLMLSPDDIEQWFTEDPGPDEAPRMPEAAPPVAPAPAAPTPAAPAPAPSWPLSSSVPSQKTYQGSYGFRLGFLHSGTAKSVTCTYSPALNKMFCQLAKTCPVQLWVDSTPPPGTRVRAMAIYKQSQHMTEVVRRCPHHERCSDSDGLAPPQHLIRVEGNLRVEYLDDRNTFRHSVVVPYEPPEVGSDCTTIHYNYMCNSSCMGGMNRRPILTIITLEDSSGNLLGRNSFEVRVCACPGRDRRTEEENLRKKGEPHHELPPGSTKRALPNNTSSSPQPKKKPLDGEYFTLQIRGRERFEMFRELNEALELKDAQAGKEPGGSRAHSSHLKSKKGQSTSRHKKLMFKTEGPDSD

O=[N+]([O-])c1ccc(Cl)cc1
inactive: all assays above
